This is a sample that favours compounds with a hit; in the whole collection about 1.2% have one here.
DSG3 Ab inh – inhibitors of pemphigus antibody binding to human desmoglein-3 | P32926 | 310,000 compounds, 0.48% hits | binding (percent of control), % at 10 µM | DSG3-coupled beads, scFv-anti-DSG3-GFP binding, flow cytometry; active compounds read low;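 active means binding more than 3 SD below its plate's average and above zero; inconclusive means below that plate limit but binding exactly zero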;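 further: hits lower antibody fragment binding to DSG3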
MEP2 TOR yeast – modulators of TOR pathway MEP2-GFP in S. cerevisiae; S. cerevisiae MEP2-GFP strain, flow cytometry GFP, 3 h; 100% = DMSO control level; GFP response vs DMSO, % at 10 µM; 330,000 compounds, 0.51% hits;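 active means GFP response versus DMSO above a set limit, roughly screen mean plus 3 SD, cut at about 180% in these data; inconclusive means fewer than 70 cells counted for a yeast strain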;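 further: median GFP fluorescence of the barcode-gated MEP2-GFP cells per well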
CIT2-GFP yeast – modulators of TOR pathway CIT2-GFP in S. cerevisiae. S. cerevisiae CIT2-GFP strain, flow cytometry, 3 h; 100 means same as DMSO wells. GFP response vs DMSO, % at 10 µM. 320,000 compounds, 0.065% hits. AID 2029;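 active means GFP response relative to DMSO above a set limit, near the screen mean plus 3 SD, cut at about 150% in these data; inconclusive means Fewer than 70 cells measured for a yeast strain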;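 further: ratio of well median GFP fluorescence to mean of DMSO wells on the plate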
AGP1 TOR yeast – modulators of TOR pathway AGP1-GFP in S. cerevisiae. S. cerevisiae AGP1-GFP multiplex flow cytometry, 3 h; GFP as percent of DMSO wells. GFP response vs DMSO, % at 10 µM. 320,000 compounds, 0.02% hits. AID 2066;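 active means GFP response relative to DMSO above a set limit, near screen average plus 3 SD, cut at about 150% in these data; inconclusive means fewer than 70 cells counted for the yeast strain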;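 further: median GFP channel fluorescence of the gated AGP1 strain per well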
RPL19A-GFP yeast – yeast TOR pathway RPL19A-GFP modulation. 330,000 compounds, 0.3% hits. S. cerevisiae RPL19A-GFP strain, flow cytometry, 3 h; active compounds read low. percent response vs DMSO, % at 10 µM;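 active means percent response vs DMSO below 50%; inconclusive means fewer than 70 events counted for the yeast strain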;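 further: median channel GFP fluorescence of the barcoded RPL19A-GFP strain; ratio of sample median GFP to plate DMSO average so 100% = DMSO; lower means less RPL19A-GFP as with rapamycin TOR inhibition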
LAP4-GFP MLPCN – yeast TOR pathway LAP4-GFP modulation | S. cerevisiae LAP4-GFP multiplex, flow cytometry GFP, 3 h; median GFP as percent of DMSO wells | 320,000 compounds, 0.34% hits | GFP response vs DMSO, % at 10 µM;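 active means GFP response vs DMSO above a set limit, about the screen mean plus 3 SD, cut at about 150% in these data; inconclusive means under 70 cell events counted for the yeast strain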
* hit, by the source's call; ? = inconclusive; . = no result given; [ ] = another dose, or the depositor's remark.

SMILES	DSG3 Ab inh	MEP2 TOR yeast	CIT2-GFP yeast	AGP1 TOR yeast	RPL19A-GFP yeast	LAP4-GFP MLPCN
Cc1cccc(N2CCN(C(=O)COc3ccc4ccc(=O)oc4c3)CC2)c1C	108.0	122.7	?	14.2	41.8*[may fluoresce violet]	84.0
CCCCCCCCOC(=O)c1cc([N+](=O)[O-])c(Sc2ncnc3nc[nH]c23)c([N+](=O)[O-])c1	92.2	.	.	.	.	.
CCOC(=O)c1cc2ccc(OC(=O)c3ccco3)cc2oc1=O	95.1	198.4*[may fluoresce violet]	?	?	49.6*[may fluoresce violet]	103.8
Cc1cc(C)n2nc(C(=O)OCC(=O)N(Cc3ccccc3)C(C)C)nc2n1	104.6	.	.	.	.	.
COc1ccc(NC(=S)NCCN2CCOCC2)cc1	105.9	419.0*[may fluoresce violet]	?	?	18.8*[may fluoresce violet]	115.7
COc1ccc(C(=O)Cc2ccccc2)cc1OC	107.9	101.1	95.5	92.5	102.5	92.1
COc1ccc(-c2nnc(COc3ccc4ccccc4c3)o2)cc1OC	100.8	98.5	80.0	88.4	95.4	98.9
O=C(Nc1ccccc1)OCCOc1ccccc1	90.9	103.6	87.1	97.7	98.4	114.4
CCN1/C(=C/c2ccc3cc(C)ccc3[n+]2C)Sc2ccc3sccc3c21	3.0*	.	.	.	.	.
COc1ccc2c(c1)cc(C(=O)N[C@@H](Cc1ccccc1)C(=O)O)n2C	104.4	467.4*[may fluoresce violet]	?	?	18.1*[may fluoresce violet]	85.7
O=C(O/C(=C/c1ccccc1)C(F)(F)F)c1ccccc1	114.5	.	.	.	.	.
COc1ccc(C(=O)NN=C(Cc2ccccc2)Cc2ccccc2)cc1OC	0.8*	112.1	110.6	95.6	100.3	90.0
COc1ccc(-c2nn(-c3ccccc3)cc2C(=O)NC(=S)NNC(=O)c2ccncc2)cc1	105.8	112.5	106.6	100.7	103.5	150.4*
Cc1ccc(C(=O)Nc2cccnc2)cc1C	93.1	.	.	.	.	.
COc1cccc(CNC(=O)CN2C(=O)CCSc3ccc(S(=O)(=O)N4CCCC4)cc32)c1	.	117.7	109.5	103.9	102.1	105.8
O=c1[nH]c(SCc2cccc(F)c2)nc2c1CCCC2	139.4	100.5	89.3	94.7	100.6	95.7
CC1CCc2c(sc(NC(=O)/C=C/c3cccs3)c2C(=O)O)C1 (configuration not stated)	59.5*	92.9	99.0	96.5	98.0	92.3
COC(=O)c1cc(NC(=O)c2c(Cl)nc3sccn23)cc(C(=O)OC)c1	106.1	188.2*	90.0	100.8	95.4	84.4
CCCCN1CC(COCc2ccccc2)Oc2cccc(Oc3ccc(C)cc3)c2S1(=O)=O (configuration not stated)	88.9	.	.	.	.	.
Cc1cc(C)cc(NC(=O)C2C3C=CC4(O3)C2C(=O)N(CCCN2CCCCC2)C4C(=O)NC2CCCCC2)c1 (configuration not stated)	.	93.3	86.5	69.0	88.9	84.0
COc1cc(C(CC(=O)Nc2cccc(C)n2)N2Cc3ccccc3C2=O)cc(OC)c1OC (configuration not stated)	103.7	96.1	101.3	95.5	94.9	86.3
Cc1ccc(-c2cn3cccnc3n2)cc1NC(=O)c1ccc(Br)o1	80.8*	94.3	92.8	.	94.2	93.2
CCOC(=O)C(=Cc1ccc(F)cc1)C(=O)OCC	.	187.5*	107.0	25.5	65.0	122.5
CCc1noc(C)c1C(=O)N1CCN(S(=O)(=O)c2ccccc2C(F)(F)F)CC1	.	88.2	88.1	95.2	91.3	90.9
O=C(O)c1ccccc1NCc1ccco1	93.7	105.2	93.0	94.7	103.0	104.1
SMILES	DSG3 Ab inh	MEP2 TOR yeast	CIT2-GFP yeast	AGP1 TOR yeast	RPL19A-GFP yeast	LAP4-GFP MLPCN
O=C(NC1CCN(C(=O)Nc2ccc(F)cc2)CC1)c1cccc(F)c1	.	199.7*[may fluoresce violet]	?	?	30.1*[may fluoresce violet]	59.0
O=C(Nc1ccc2oc(=O)ccc2c1)c1ccc(-c2ccccc2[N+](=O)[O-])o1	83.1*	94.3	93.9	103.4	97.7	101.7
COc1ccc(OC)c(CC(NC(C)=O)C(=O)NC2CCN(c3cc(C)nc4ncnn34)CC2)c1 (configuration not stated)	.	94.8	101.5	97.2	98.5	94.5
O=C(O)c1cn(-c2ccc(F)cc2)c2cc(Cl)c(F)cc2c1=O	116.2	104.4	96.4	102.5	100.3	102.8
Cc1ccc(SCCC(=O)OC(C)C(=O)Nc2ccccc2)cc1 (configuration not stated)	120.4	100.8	106.4	102.7	97.4	104.8
O=C(Nc1ccccc1)OCCOc1ccccc1Br	68.9*	108.4	95.3	90.1	100.0	99.3
CCC(C)NC(=O)Nc1ccc2c(c1)N(C)C(=O)c1ccccc1S2 (configuration not stated)	101.8	187.8*[may fluoresce violet]	?	?	60.6	91.1
CCCOc1ccc(/C=c2\sc3ncnn3c2=O)cc1	102.8	85.7	90.8	90.5	91.5	105.3
COc1ccc(OC)c(NC(=O)NCCc2cccc(Cl)c2)c1	75.4*	94.8	99.7	98.4	91.8	107.2
CC1(C)Cc2nc3oc4c(=O)n(CC(=O)Nc5ccc(Cl)cc5)cnc4c3cc2CO1	87.0*	105.5	93.9	104.2	98.2	106.8
Cc1ccccc1OCc1nnc(SCCN2CCCC2)n1-c1ccccc1	101.5	103.4	?	?	30.2*[may fluoresce violet]	167.8*[may fluoresce violet]
Nc1cc(S(=O)(=O)N2CCOCC2)ccc1Oc1cccc(Br)c1	101.8	.	.	.	.	.
Cc1ccc(CNS(=O)(=O)c2ccc(CN3C(=O)c4cccnc4C3=O)cc2)o1	105.4	126.7	?	?	26.7*[may fluoresce violet]	81.8
O=C1c2ccccc2-c2onc3ccc(N4CCCC4)c1c23	46.7*	.	.	.	.	.
CCOc1ccc(/C(O)=C2/C(=O)C(=O)N(c3cc(C)on3)C2c2ccc(C(=O)OC)cc2)cc1 (configuration not stated)	-30.7*	104.7	87.6	100.4	99.5	107.8
COc1ccc2c(-c3ccc(S(N)(=O)=O)cc3)c(-c3ccc(S(C)(=O)=O)cc3)sc2c1	94.0	103.3	92.9	100.0	100.6	106.4
c1ccc(CSc2ccc(-c3ccc4c(c3)OCO4)nn2)cc1	1.2*	102.8	115.7	90.8	110.4	70.8
O=C(Nc1ncn[nH]1)c1ccc(Cl)c(Cl)c1	95.5	.	.	.	.	.
Cc1ccc(-n2nc(C)c3c(C)c(CCC(=O)O)c(C)nc32)cc1	104.6	184.6*	134.4	91.1	105.4	150.6*
Cc1ccc(NC2CCCN(C(=O)c3ccc(-n4ccnc4)cc3)C2)cc1C (configuration not stated)	.	99.1	107.6	103.2	109.9	97.0

Source: PubChem BioAssay
